D1 PAM: enhances dopamine response at the human D1 receptor; P21728; HEK293 TREx D1 cells, calcium flux, dopamine EC20 potentiation; potentiation, % at 10 µM; 360,000 compounds, 0.036% hits; in the data active = potentiation above about 30%; also: 0% is about no effect
Target sequence (P21728 whole entry, looked up): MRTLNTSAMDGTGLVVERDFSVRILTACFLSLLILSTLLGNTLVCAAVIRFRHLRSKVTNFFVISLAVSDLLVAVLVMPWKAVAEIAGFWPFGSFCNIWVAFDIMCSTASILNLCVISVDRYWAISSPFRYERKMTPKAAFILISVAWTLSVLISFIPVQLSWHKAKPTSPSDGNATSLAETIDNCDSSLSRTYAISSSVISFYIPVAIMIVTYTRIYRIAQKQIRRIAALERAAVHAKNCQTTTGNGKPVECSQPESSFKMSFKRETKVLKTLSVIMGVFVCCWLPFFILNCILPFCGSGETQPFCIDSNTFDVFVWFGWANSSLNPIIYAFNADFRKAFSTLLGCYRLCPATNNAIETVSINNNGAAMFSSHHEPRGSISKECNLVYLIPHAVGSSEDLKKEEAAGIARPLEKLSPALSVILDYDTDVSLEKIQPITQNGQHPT
D1 antagonist: human D1 dopamine receptor antagonism; HEK293 TREx D1 cells, calcium flux, dopamine EC80; hits give low values; AID 504652; activity change, negative = inhibition, % at 10 µM; P21728; 360,000 compounds, 3.2% hits; in the data active = activity change below about -30%; also: % is scaled to controls: 0 for no effect and ±100 for the full control effect
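HEK293 T-REx cells expressing inducible, force-coupled D1 receptor; no-wash Ca dye, 30–90 min RT. Cmpd → 180 s read at 1 Hz → EC80 DA → 180 s read.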
TRHR PAM: TRH receptor (human) allosteric enhancement; enhancement, % at 2 µM; AID 493056; 360,000 compounds, 0.66% hits; P34981; TRHR cells, fluo-8 calcium fluorescence, EC20 TRH enhancement; in the data active = enhancement above about 30%; also: 0% is about no effect
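TRHR-expressing cells loaded with fluo-8 calcium dye were read kinetically (ex 480/em 530) during compound addition, then stimulated with an EC20 of TRH (10 nM final). Enhancement of the Gq-mediated intracellular calcium response was scored.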
D1 agonist: activates the human D1 dopamine receptor; HEK293 T-REx D1 cells, calcium flux, agonist mode; activation, % at 2 µM; 360,000 compounds, 1% hits; also: 0% is about no effect
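Inducible HEK293 T-REx D1 cells, force-coupled to calcium signalling, were plated at 4000 cells/well with tetracycline and held overnight at 30 C. After no-wash calcium dye loading, compound-evoked calcium rise over 180 s flagged agonists.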
TRHR agonist: TRH receptor (human) agonism; TRHR cells, calcium flux fluo-8, FDSS agonist mode; activation, % at 2 µM; 360,000 compounds, 0.18% hits; also: 0% is about no effect
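Agonist-mode FDSS calcium read (Ex 480/Em 530, 1 s cycles) in 1536-well TRHR cells with fluo-8 dye, after 10-cycle baseline and 23 nL compound addition; TRH at EC20 (10 nM final) added afterwards for the enhancer phase.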
Active calls of the source: *; x = not tested or not shown. Sampled rows, rich in hits. Any-hit rate of the full collection: about 4.7%. Rule as the data show it, unless noted: active = activation above about 30%; inactive = the rest.

SMILES | D1 PAM | D1 antagonist | TRHR PAM | D1 agonist | TRHR agonist
CCC1Sc2ccccc2N(CC(=O)NC2CC2)C1=O (stereo not given) | -5.6 | -74.1* | -0.1 | -1.0 | 0.0
Cc1ccc(SCc2nc(-c3ccc(C(=O)NCCc4ccc(Cl)cc4)cc3)oc2C)cc1 | -1.3 | 1.5 | 1.2 | 4.2 | 0.2
Cc1ccc(C(=O)Nc2cccc(C(=O)OCc3cc(=O)n4nc(C5CC5)sc4n3)c2)cc1 | 0.2 | -6.3 | -3.9 | 33.0* | -1.8
Cc1ccc(N2C(=O)CSC23C(=O)N(CC(=O)NCc2ccccc2)c2ccccc23)cc1 (stereo not given) | 1.4 | 10.1 | -3.7 | -0.8 | -1.1
O=C(Cn1c(SCC(=O)Nc2ccc(F)cc2)nc2ccccc21)NCc1ccc(F)cc1 | -0.3 | 1.0 | -10.7 | 4.4 | 0.2
CCOCCCNCc1ccc(OCc2ccccc2Cl)cc1 | -0.2 | -13.1 | 20.3 | 36.0* | 1.0
Cc1ccc(-n2nc3c(=O)n(CC(=O)Nc4ccccc4F)nc(C)c3c2C)c(C)c1 | -1.6 | 4.8 | -0.2 | -2.0 | -1.4
CCc1ccc(-c2csc(NC(=O)C3=COCCO3)n2)cc1 | 3.4 | -21.2 | 3.2 | -0.2 | 0.1
COC(=O)CNC(=O)CSc1nnc(-c2ccc(OC)cc2)n1CC(C)C | 3.7 | -33.6* | 2.8 | -1.2 | 0.5
COCc1c(Br)c(C)nc2sc3c(=O)n(-c4cccc(Br)c4)nnc3c12 | 0.3 | 0.3 | 0.3 | 0.7 | 1.3
COc1ccc(-c2cc(-c3cccs3)c(C#N)c(SCC(=O)NCc3ccccc3OC)n2)cc1 | 3.2 | -35.7* | 8.2 | 5.9 | 2.8
Cc1ccc(Cl)cc1NC(=O)C1CCN(c2nc3ccccc3n3cccc23)CC1 | -2.3 | 6.5 | 14.7 | -0.5 | 0.0
Cc1cccc(/C=N/NC(=O)c2ccc(NC(=O)c3ccc(F)cc3)cc2)n1 | -8.3 | -51.0* | -2.4 | -3.5 | -0.3
CN1C=CC=C/C1=C1/SC(=S)N(Cc2ccccc2)C1=O | 4.3 | -8.9 | 3.9 | 0.9 | 0.5
CN(C)/C=N/c1sc2c(c1C#N)CC(C)(C)NC2(C)C | -26.8 | -45.4* | 0.4 | 1.7 | -0.3
O=C(NCCCN1CCCCC1)c1cc(Sc2ccc(Cl)cc2)nc2ccccc12 | -2.1 | -17.9 | -1.5 | 17.5 | 0.9
COc1ccc(NC(=O)C2=C(C)C(=O)OC23CCN(C(C)C)CC3)cc1Cl | -5.1 | -18.3 | 0.3 | 5.1 | 1.6
CCCCNC(=O)COC(=O)c1cc(F)c(F)cc1Cl | 1.9 | -20.9 | 0.8 | 0.4 | 0.1
Cc1ccc(C(=O)C2CCN(CC(=O)N3CCN(c4ccc(F)cc4)CC3)CC2)cc1 | -4.3 | -30.9* | 0.9 | 5.2 | -0.2
COCCCN=C1NN=C(c2cc(C)n(-c3ccccc3)c2C)CS1 | 4.8 | -18.8 | -2.2 | 1.4 | -0.9
CC1CC(N(C(=O)c2ccc(Cl)cc2)c2ccccc2)c2ccccc2N1C(=O)c1ccco1 (stereo not given) | -6.3 | -45.8* | -11.6 | 1.6 | 0.0
Nc1ccc(SCC(=O)Nc2cccc([N+](=O)[O-])c2)cc1 | -8.3 | -48.8* | -0.9 | 4.7 | 0.5
O=C(NC1CCCCC1)C(c1ccccc1F)N(C(=O)c1csnn1)C1CCCC1 (stereo not given) | x | -23.3 | 1.7 | 60.7* | -0.5
O=C(Oc1ccc2ccccc2c1Br)N1CCCCCC1 | -4.0 | -0.3 | -1.0 | 2.1 | -0.3
COc1cc2c(c(OCC(=O)NC(C)C)c1)C(=O)O[C@@H](C)CCCC(=O)CCCCC2 | -7.1 | -33.1* | 0.3 | 0.5 | 0.8
SMILES | D1 PAM | D1 antagonist | TRHR PAM | D1 agonist | TRHR agonist
Cc1ccc(C)c(N2CCN(C(=O)CN3C(=O)CSc4c3c(C)nn4-c3ccccc3)CC2)c1 | -4.2 | 9.4 | -5.6 | 0.1 | -0.1
CC1=C(C(=O)Nc2cccnc2)C(c2ccccc2)n2nc(-c3ccc(O)cc3)nc2N1 (stereo not given) | -2.7 | -21.9 | -1.6 | 2.0 | 0.1
COc1ccc2[nH]c3c(c2c1)CCN1C(=O)N([C@@H](C)C(=O)NCc2ccc(F)cc2)C(=O)[C@]31C | 10.2 | 0.0 | -9.5 | 0.8 | 0.1
CCc1ccc(OCc2cc(=O)n3cc(C)sc3n2)cc1 | -4.0 | 2.0 | -7.6 | 1.3 | -1.3
Cc1nc2[nH]onc2c2nccc(=O)c12 | -1.2 | -38.6* | -3.3 | 3.7 | 3.3
CSc1ccc(CNc2nc3ccccc3n3cnnc23)cc1 | 7.5 | 27.9 | -2.0 | 3.4 | -0.2
